In PubChem BioAssay (NCI) one finds growth data, which are given here for 16 molecules.

Holding throughout (test): NCI-60 one-dose screen, 48 h (100 = growth as untreated, 0 = no growth, -100 = all killed)
Holding throughout (conditions): 10 µM

Test [1] relates to SK-MEL-2 melanoma.
Test [2] concerns EKVX NSCLC.
Test [3] concerns SN12C renal.
In test [4] the test system is UO-31 renal.
The subject of test [5] is ACHN renal.
The subject of test [6] is CAKI-1 renal.
In test [7] the test system is CCRF-CEM leukemia.
Test [8] relates to MOLT-4 leukemia.
The subject of test [9] is A498 renal.
Test [10] concerns TK-10 renal.

About 83,000 compounds went through this panel and 20% of them were active in at least one assay; those are over-represented in the sample as a whole.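 Each cell line was grown in a 96-well plate and treated with one concentration of compound for 48 hours. Values below 10 were considered active.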 Unmarked numbers belong to inactive results. Calls of active or inactive are those of the source.

Regarding `CCCCC/C=C/C/C=C/CCCCCCCC1=NC(C)(C)CN1C(C)C`, the growth in [1] was 84.6%; in [2], 51.9%; in test [3], 47.9%; in test [4] it was 26.2%; in [5] it was 32.9%; in test [6], 26.9%. Besides, the values for the growth in test [7] and in test [8] were 8.7% (active) and 1.44% (active), respectively.
`C/C(=N\O)c1ccc(NC(=O)CSc2nnc(-c3ccccc3)n2-c2ccccc2)cc1`: the growth was 118% in [1]; 91.9% in test [2]; 72.4% in [3]; 76.2% in [4]; 63.7% in test [5]; 85.6% in test [6]. For the same molecule, the growth was 92.7% in test [9], 92% in test [7] and 95.2% in [8].
Turning to `COc1cc2cc(Oc3ccc(NC(=O)Nc4ccc(Cl)c(C(F)(F)F)c4)cc3)c(C)nc2cc1OC`, the growth in [1] was -49.8% (active); in test [2] it was 8.83% (active); in test [3], 13.2%; in [4], -45.1% (active); in [5], 13.6%; in test [6], -8.92% (active). In addition, the growth was 10.5% in test [9], -17.6% (active) in test [7] and -27.9% (active) in test [8].
On to `Cc1c2c(nn1C(=O)c1nn(-c3ccc(Cl)cc3)cc1O)-c1ccccc1CC2`, for which the growth in test [1] was 0.774% (active); in [2] it was 6.22% (active); in test [3], 29.2%; in [4] it was 10.3%; in [5], 16.7%; in test [6], -25.5% (active). Moreover, the growth in test [9] was 80.5%; in test [7], -7.92% (active); in test [8] it was -1.46% (active).
`COc1ccc2c(c1)OC(N)=C(C#N)C2c1cc(OC)c(OC)c(OC)c1` (stereo not given): the growth was 27.3% in test [1]; 49.7% in [2]; 25% in test [3]; 47.2% in test [4]; 32.8% in [5]; 30.4% in test [6]. Also, the growth in test [9] was -14.1% (active); in test [7], 7.72% (active); in test [8], 7.89% (active).
Consider `Cc1c(C(N)=O)sc2c1c(=O)n(Cc1ccccc1)c1nnc(-c3ccc(Br)cc3)n21`, for which the growth in test [1] was 42.5%; in [2], 36.7%; in [3], 32.8%; in test [10], 47.4%; in [5] it was 10.1%; in [6], 1.27% (active). The growth in test [9] is 56%.
As for `CS(=O)(=O)c1nccc(-c2c(-c3cccc(OCc4ccc(F)cc4)c3)nc3sccn23)n1`, the growth in [1] is 96%; in [2], 97.2%; in [3] it was 77.7%; in [4], -24.1% (active); in test [5] it was 94.9%; in [6] it was 34.4%. The growth in [9] is 77.3%; in test [7], 50%; in [8], 24.2%.
In the case of `CC[N+](CC)=c1ccc2nc3c(cc(NCc4ccccc4)c4ccccc43)oc-2c1`, the growth is -80.1% (active) in test [1]; -96.7% (active) in [2]; -85.9% (active) in test [3]; -10.6% (active) in [10]; -77.9% (active) in test [5]; -70.8% (active) in test [6]. For the same molecule, the figures for the growth in test [9], in [7] and in test [8] were 44.8%, 19% and 2.86% (active), respectively.
`CN(C)CCC1(c2ccccc2)CCN(C)C1=O` (stereo not given): the growth is 95.4% in test [1]; 110% in [2]; 103% in [3]; 112% in [10]; 102% in [5]; 103% in [6]. The growth in test [9] was 94.1%; in test [7] it was 103%; in test [8] it was 95.6%.
For the molecule `C=C/C(C)=C/C[C@]1(C)[C@H](C)[C@@H](OC(=O)CCC)[C@H](O)[C@@]23C(=C[C@H](OC)C[C@@H]12)[C@@H](OC(=O)CCC)O[C@H]3OC(C)=O`, the growth is -70.5% (active) in [1]; -33.7% (active) in test [2]; -51.9% (active) in test [3]; -95.1% (active) in test [10]; -94.4% (active) in test [5]; 0.0055% (active) in [6]. Further, the growth in test [8] is -12.8% (active).
Turning to `CN(C)c1nc(N)c2nccnc2n1`, the growth in test [1] was 97.9%; in test [2] it was 98.3%; in test [3] it was 99.6%; in [10], 104%; in test [5], 105%; in test [6] it was 84.7%. The growth was 93% in test [9], 114% in test [7] and 98.1% in test [8].
As to `CC(=O)OC1CC2C(C)(C)CCC[C@]2(C)C2=C1C(O)=C(C(C)C)C(=O)C2=O` (stereo not given in full), the growth in [1] was -2.83% (active); in test [2], -15.7% (active); in test [3], 3.28% (active); in test [10] it was 22.5%; in [5], -95.3% (active); in [6], -5.22% (active). Further, the growth in [7] was 26.8%; in test [8], 17.4%.
Regarding `COc1cc(C(=O)/C=C/c2c[nH]c3ccccc23)cc(OC)c1OC`, the growth in test [1] is 19.5%; in [2] it was 35.2%; in [3], 25.2%; in test [10] it was 48%; in test [5], 18.7%; in test [6], 27.6%. Besides, the growth in test [9] was 10.2%; in test [8], 17.6%.
As to `CC1C(=NC(=O)c2cnccn2)C(C)C(c2ccc(Cl)cc2)NC1c1ccncc1` (stereo not given), the growth in test [1] is 104%; in test [2] it was 88.6%; in test [3], 93.3%; in [10], 130%; in [5], 91.5%; in test [9] it was 115%. Besides, the growth is 79.5% in test [7] and 78.5% in [8].
In the case of `NC(N)=N/N=C(\N=Nc1ccccc1)c1ccc(Cl)cc1`, the growth is 52.5% in test [1]; 49.2% in [2]; 76.3% in [3]; 65.8% in test [10]; 25.1% in [5]; 1.66% (active) in test [6]. Also, the growth in test [9] is 14.7%; in test [7], -4.7% (active); in [8], 2.47% (active).
On to `CNC(=O)c1cc(Oc2ccc3c(c2)sc2nc(-c4ccc(N)cc4)cn23)ccn1`, for which the growth in test [1] is 35.8%; in test [2] it was 40.9%; in test [3], 29.4%; in test [10], 57.4%; in test [5], 29.1%; in [6], 43.9%. Also, the growth in [9] is 26.7%; in [8], 15%.
